Experimental data reported in the supplement of paper PMC9402605.
± gives the standard deviation of the averaged measurements.

system: Caenorhabditis elegans N2; experiment: egg-laying rate relative to DMSO control (serotonin + nicotine background) (fraction of control); higher = more egg-laying; details: background: 12.3 mM serotonin + 7.7 mM nicotine; 60 µM; 1 h
Protocol: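 About 20 young-adult wild-type C. elegans (N2) per well in 96-well plates were exposed to 60 uM compound for 1 h at room temperature, either in M9 buffer (to find stimulators) or in 12.3 mM serotonin + 7.7 mM nicotine (NS, to find inhibitors). Eggs per worm per hour were counted by automated imaging and normalised to the mean of proximal DMSO control wells. Values average the primary screen and two retests of the worm-active (wactive) Egl modulators.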

Row | Compound | egg-laying rate
1 | O=[N+]([O-])c1ccc(CSc2ccc(Cl)cc2)cc1 [wact-3] | 0.473 ± 0.36
2 | Ic1cccc(-c2nnc(-c3ccccc3)o2)c1 [wact-51] | 0.995 ± 0.094
3 | Cc1ccn2cc(-c3ccc(F)cc3)nc2c1 [wact-436] | 0.478 ± 0.25
4 | Cc1ccc(-c2cnc(-c3ccncc3)o2)cc1 [wact-23] | 0.55 ± 0.19
5 | O=C1CC(N2CCN(c3ccc([N+](=O)[O-])cc3)CC2)C(=O)N1c1ccccc1F (stereo not given) [wact-56] | 1.06 ± 0.17
6 | O=[N+]([O-])c1ccc(N2CCc3ccccc3C2)nc1 [wact-421] | 0.435 ± 0.099
7 | Cc1ccccc1C(=O)NCCc1ccccc1 [wact-406] | 0.394 ± 0.22
8 | c1ccc(CSc2nnc(-c3ccccc3)o2)cc1 [wact-38] | 0.966 ± 0.24
9 | O=C(Nc1cccc(Cl)c1)N1CCN(c2ccc([N+](=O)[O-])cc2)CC1 [wact-31] | 1.03 ± 0.29
10 | COc1ccc(C=Cc2ccccn2)cc1 [wact-622] | 0.373 ± 0.18
11 | Cc1ccccc1C(=O)NCCSC1CCCCC1 [wact-494] | 0.524 ± 0.2
12 | CCSc1nnc(-c2ccc(Cl)cc2Cl)o1 [wact-4] | 0.795 ± 0.052
13 | CCCCOC(=O)Nc1ccc([N+](=O)[O-])cc1 [wact-419] | 0.733 ± 0.18
14 | Clc1ccc(-c2cn3ccsc3n2)cc1 [wact-1] | 0.584 ± 0.24
15 | O=[N+]([O-])c1ccc(N2CCN(CC3CC=CCC3)CC2)cc1 (stereo not given) [wact-47] | 1.13 ± 0.076
16 | CCc1ccc(-c2cn3ccsc3n2)cc1 [wact-434] | 0.474 ± 0.18
17 | O=[N+]([O-])c1ccc(N2CCN(CC3CCCCC3)CC2)cc1 [wact-45] | 0.994 ± 0.16
18 | O=C(Nc1ccc(I)cc1)c1ccco1 [wact-27] | 0.759 ± 0.099
19 | CCOc1ccc(C(=O)c2cccs2)cc1 [wact-471] | 1.02 ± 0.22
20 | CCC1CCC(N2CCN(c3ccc([N+](=O)[O-])cc3)CC2)CC1 (stereo not given) [wact-6] | 0.999 ± 0.56
21 | O=[N+]([O-])c1ccc(-n2ccc3ccccc32)cc1 [wact-213] | 0.444 ± 0.061
22 | O=[N+]([O-])c1ccc(N2CCN(CC3CC4C=CC3C4)CC2)cc1 (stereo not given) [wact-46] | 1.34 ± 0.22
23 | c1csc(-c2cnc3ccccc3n2)c1 [wact-21] | 0.816 ± 0.081
24 | Brc1cccc(-c2cn3ccccc3n2)c1 [wact-435] | 0.712 ± 0.25
25 | Fc1ccc(-c2cn3ccsc3n2)cc1 [wact-433] | 0.471 ± 0.016
